Measured values taken from PubChem BioAssay (NCI).
The panel holds about 83,000 compounds, 20% with a hit somewhere; the sample as a whole holds those more often.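 Interpretation: 100, growth as untreated; towards 0, rising growth inhibition; 0, no net growth; 0 to -100, cell death. Compounds scoring below 10 were considered active.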 Unmarked numbers belong to inactive results. Calls of active or inactive are those of the source.

test system: NCI/ADR-RES ovarian; assay: NCI-60 one-dose screen, 48 h (100 = growth as untreated, 0 = no growth, -100 = all killed); details: 10 µM

Structure (SMILES) | growth
COc1ccc(-c2c(N)c(=O)n(C)c3ccccc23)cc1 | 58.5%
COc1ccc2c(c1)N=C(C(=O)O)/C2=C/c1sc(Nc2ccc(O)cc2)nc1O | 93.3%
CN(C)c1ccc(/C=C/c2nc3ccccc3c(=O)n2CC(=O)Nc2ccc(Cl)cc2)cc1 | 22.4%
COc1ccccc1C(=O)NNC(=O)CSc1nc2c(c(=O)[nH]1)CCCC2 | 104%
CN(C)c1nc(NCCNS(=O)(=O)c2ccc(C(=O)/C=C/c3ccccc3)cc2)nc(Nc2ccc(F)cc2)n1 | 15.7%
CN(CCO)c1oc(-c2ccccc2)nc1[P+](c1ccccc1)(c1ccccc1)c1ccccc1 | 96.6%
CCOC(=O)C1=C(N)N(c2ccccc2)C2=C(C(=O)CC(C)(C)C2)C1c1ccccc1OC (stereo unspecified) | 96.6%
CCOC(=O)C1=C(N)N(c2ccccc2)C2=C(C(=O)CC(C)(C)C2)C1c1ccc(Cl)cc1 (stereo unspecified) | 25.6%
Brc1ccc(N/N=C/c2c[nH]c3ccccc23)nc1 | 5.81% (active)
C=CCn1c(SCC(=O)Nc2ccc(C(=O)/C=C/c3ccccc3)cc2)nnc1-c1c[nH]c2ccccc12 | 85.4%
C/C(=C\CSc1ccccc1C(=O)O)CCCC(C)CCCC(C)CCCC(C)C (stereo unspecified) | 43.1%
COc1cc2c(cc1OC)/C(=C\c1sc(Nc3ccc(O)cc3)nc1O)C(C(=O)O)=N2 | 85.4%
COc1ccc(Nc2nc(N)n(Cc3cccc(Br)c3)n2)cc1 | 2.23% (active)
CC[C@]12C=CCN3CC[C@@]4(c5cc(C#CCNc6ccc(C)c(Nc7nccc(-c8cccnc8)n7)c6)c(OC)cc5N(C)[C@H]4[C@@](O)(C(=O)OC)[C@@H]1OC(C)=O)C32 (stereo partly specified) | 54.4%
O=S(=O)(Nc1ncccn1)c1ccc(-n2c(-c3ccc(Br)cc3)nc(-c3ccccc3)c2-c2ccccc2)cc1 | 33.6%
Cc1ccc2nc(COc3ccc(C(=O)NNC(=S)NC(=O)c4ccccc4)cc3)[nH]c2c1 | -3.62% (active)
N#Cc1c(NC(=O)c2ccc(C(F)(F)F)c(Cl)c2)sc2c1CCC(=O)C2 | -48.9% (active)
CN1CCN(c2ccc(C(=O)/C=C/c3cc(C(F)(F)F)ccc3Cl)cc2)CC1 | -56.9% (active)
CN1CCN(Cc2ccc(C(=O)Nc3cccc(Nc4ccc5c(O)cccc5n4)c3)cc2C(F)(F)F)CC1 | -0.427% (active)
CC(C)(C)c1ccc(NCc2cn(-c3ccc(C(=O)O)cc3)nc2-c2ccc(C#N)cc2)cc1 | 11.7%
CCOc1ccc(/C=N/NC(=O)Cn2nc(Cc3ccc([N+](=O)[O-])cc3)c3onc(C)c3c2=O)cc1 | 19.4%
